KB-V1 cytotox: kills drug-selected multidrug resistant KB-V1 cells. KB-V1 MDR cells viability, CellTiter-Glo, 72 h. AID 1347076. Potency, µM (highest dose often 46.1 µM), usual class: cytotoxic. actives 3.4% (n = 400,000); further: on the % scale 0 is the no-effect control and ±100 the full control effect; nearly all actives have a fitted effect of over 60% in size
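Potencies derive from concentration-effect curves fitted to normalized luminescence (CellTiter-Glo) of KB-V1 cells treated for 72 h at 37 degrees C in phenol-red-free DMEM containing 10% FBS.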
PTAP TSG101 blk: blocks PTAP/TSG101 interaction to inhibit HIV-1 budding; 340,000 tested, under 10 active; Potency, µM (top dose mostly 115 µM), for the others: at the highest dose activity change, negative = inhibition, most hits filed as inhibitors; Fluorescence polarization, FITC-PTAP peptide / Tsg101 binding; active means well fitted inhibition curve with a large enough effect in the main read-out, with a control signal flat, not every such curve was filed as active; inconclusive means small, poorly fitted or top-dose-only effect, or effect the other way, or a change in a side signal; inactive means no such curve, though single readings can be large or run the other way; further: % of control where 0% means no effect
Target sequence (Q99816 whole entry, looked up): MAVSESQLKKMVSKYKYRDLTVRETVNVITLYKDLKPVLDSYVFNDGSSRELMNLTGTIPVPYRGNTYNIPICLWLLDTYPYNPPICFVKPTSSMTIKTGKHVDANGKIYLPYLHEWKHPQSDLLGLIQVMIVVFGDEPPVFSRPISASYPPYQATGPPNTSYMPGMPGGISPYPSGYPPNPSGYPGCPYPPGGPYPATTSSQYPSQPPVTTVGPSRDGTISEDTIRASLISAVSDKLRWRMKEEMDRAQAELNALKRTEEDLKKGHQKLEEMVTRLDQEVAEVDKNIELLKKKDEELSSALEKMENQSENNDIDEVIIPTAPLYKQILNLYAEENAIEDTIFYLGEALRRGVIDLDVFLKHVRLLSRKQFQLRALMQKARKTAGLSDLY
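Fluorescence anisotropy tracks displacement of a FITC-tagged PTAP peptide (50 nM) from the Tsg101 binding domain (10 uM), following a 20 min room-temperature incubation at pH 7.5.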
SW480 rereplic: induces DNA re-replication in SW480 colon adenocarcinoma cells. SW480 DNA re-replication, Hoechst DNA content imaging, 48 h. Potency, µM (titrated, usually from 46.1 µM), without a hit: top-dose re-replication activation, hits mostly activators. AID 624297. actives 1.8% (n = 340,000); further: % of control where 0% means no effect; nearly all actives have a fitted effect of over 55% in size
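Compounds, transferred as 23 nL by pin tool, were incubated with cells for 48 hr; DNA content per nucleus was then quantified by Hoechst staining and fluorescence plate imaging.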
RGS4 inhibitor: human RGS4 inhibition. P49798. AID 504845. actives 0.039% (n = 390,000). Potency, µM (series often up to 114 µM), for the others: at the top dose activity change, negative = inhibition, actives largely listed as inhibitors. Transcreener GDP fluorescence polarization, RGS4-accelerated GTP hydrolysis; further: on the % scale 0 is the no-effect control and ±100 the full control effect; nearly all actives have a fitted effect of over 75% in size
Target sequence (P49798 whole entry, looked up): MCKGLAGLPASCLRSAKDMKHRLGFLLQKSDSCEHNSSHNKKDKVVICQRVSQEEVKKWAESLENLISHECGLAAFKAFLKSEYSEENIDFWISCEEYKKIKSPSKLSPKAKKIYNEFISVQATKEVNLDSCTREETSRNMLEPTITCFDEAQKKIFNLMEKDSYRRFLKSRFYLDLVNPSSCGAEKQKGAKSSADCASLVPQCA
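MLSMR compounds (23 nl, pin-transferred) preincubated 10 min at room temperature with a 500nM (2x) first reagent, then RGS4 at 900nM (2x) plus Transcreener GDP mix added; fluorescence polarization (620/688 nm) read before and after 90 min at 30 °C.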
MCF10A rereplic: induces DNA re-replication in MCF 10a normal breast cells. MCF 10A DNA re-replication, Hoechst nuclear intensity, 48 h. Potency, µM (titrated, usually from 46.1 µM), without a hit: at the highest dose activity, positive = re-replication, usual class: activators. actives 2.9% (n = 350,000). AID 624296; further: % of control where 0% means no effect; nearly all actives have a fitted effect of over 50% in size
KB-3-1 tox: kills parental KB-3-1 adenocarcinoma cells. KB-3-1 viability, CellTiter-Glo ATP luminescence, 72 h. Potency, µM (doses to about 46.1 µM), most hits filed as cytotoxic. actives 1.4% (n = 400,000). AID 1347075; further: on the % scale 0 is the no-effect control and ±100 the full control effect; nearly all actives have a fitted effect of over 60% in size
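Cytotoxicity in the drug-sensitive parental line KB-3-1 was scored as loss of CellTiter-Glo luminescence following 72 h incubation with compound. Values come from curve fitting of normalized concentration-response data.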
* hit, by the source's call; [ ] = another dose, or the depositor's remark. This is a sample that favours compounds with a hit; in the whole collection about 6.6% have one here. Unless noted, the call rests on the fitted dose curve; in most records, active means well fitted curve in the direction sought with a large enough effect; inconclusive means small, poorly fitted or top-dose-only effect, or another doubt; inactive means no such curve, though single readings can be large; an effect the other way counts as inactive or inconclusive. Potency means the concentration at half of the fitted maximal effect.

`Cc1ccc2nc3sc(C(=O)Nc4ccc(F)cc4)cc3cc2c1` gave KB-V1 cytotox inactive, RGS4 inhibitor -18% and KB-3-1 tox inactive.
C#CCn1c(S(=O)(=O)Cc2ccc(C)cc2)nc(-c2ccccc2)c1-c1ccccc1 was read as KB-V1 cytotox 6.5µM*, PTAP TSG101 blk -3%, SW480 rereplic inconclusive, RGS4 inhibitor -19%, MCF10A rereplic 27% and KB-3-1 tox 6.5µM*.
Screening Cc1ccc(-n2cnc3cc(C(=O)NC4CCCCCC4)ccc32)c(C)c1 returned KB-V1 cytotox inactive, RGS4 inhibitor -7% and KB-3-1 tox inactive.
`N#C/C(=N\Nc1ccccc1Cl)C(=O)c1ccccc1` gave KB-V1 cytotox inconclusive, PTAP TSG101 blk 0%, SW480 rereplic -2%, RGS4 inhibitor 6%[11.4 µM], MCF10A rereplic 14% and KB-3-1 tox 15µM*.
For CN(C)CCN(C(=O)c1ccccc1Cl)c1nc2c(Cl)cccc2s1 the results were KB-V1 cytotox 23µM*, PTAP TSG101 blk 0%, SW480 rereplic inconclusive, RGS4 inhibitor 4%, MCF10A rereplic inconclusive and KB-3-1 tox inactive.
`Clc1ccc(-c2nnc3c4ccccc4nc(N4CCOCC4)n23)cc1Cl` gave KB-V1 cytotox 2.6µM*, PTAP TSG101 blk -1%, SW480 rereplic -13%, RGS4 inhibitor -4%, MCF10A rereplic inconclusive and KB-3-1 tox inactive.
For COc1ccc(N(Cc2cccs2)C(=O)COc2cc(C)c(Cl)c(C)c2)cc1 the results were RGS4 inhibitor 16%.
OC(c1ccccc1)(c1ccccc1)c1nccc2ccccc12 was read as KB-V1 cytotox 18µM*, PTAP TSG101 blk 2%, SW480 rereplic 2%, RGS4 inhibitor 12%, MCF10A rereplic 10% and KB-3-1 tox inconclusive.
`CCN(CC)S(=O)(=O)c1ccc(C(=O)Nc2cc3oc4ccccc4c3cc2OC)cc1` gave KB-V1 cytotox inactive, PTAP TSG101 blk 0%, SW480 rereplic -4%, RGS4 inhibitor 2%, MCF10A rereplic 25% and KB-3-1 tox inactive.
Screening COC(C(=O)C(O)C(C)O)C1Cc2cc3cc(OC4CC(OC5CC(O)C(O)C(C)O5)C(O)C(C)O4)c(C)c(O)c3c(O)c2C(=O)C1OC1CC(OC2CC(OC3CC(O)C(OC)C(C)O3)C(O)C(C)O2)C(O)C(C)O1 (stereo not given) returned KB-V1 cytotox inactive, PTAP TSG101 blk -10%, SW480 rereplic -9%, RGS4 inhibitor -38%, MCF10A rereplic -10% and KB-3-1 tox 0.18µM*.
`COc1ccc2c(c1OC)C(=O)N1c3ccccc3C(=O)N(c3ccccc3F)C21` (stereo not given) gave KB-V1 cytotox 5.8µM*, PTAP TSG101 blk -8%, SW480 rereplic -5%[9.22 µM], RGS4 inhibitor -1%, MCF10A rereplic inconclusive and KB-3-1 tox inactive.
For O=C(Nc1ccccc1N1CCCC1)c1cc(S(=O)(=O)N2CCOCC2)ccc1Cl the results were KB-V1 cytotox inactive, PTAP TSG101 blk 0%, SW480 rereplic -3%, RGS4 inhibitor -2%, MCF10A rereplic -1% and KB-3-1 tox inactive.
`O=C(CNc1ccc2c(c1)OCO2)N/N=C\c1cn(Cc2ccccc2)c2ccccc12` gave KB-V1 cytotox inconclusive, PTAP TSG101 blk -1%, SW480 rereplic -9%, RGS4 inhibitor -33%, MCF10A rereplic 15% and KB-3-1 tox inconclusive.
`Cc1cc(C)c(C)c(S(=O)(=O)N2CCN(CC(=O)Nc3ccc([N+](=O)[O-])cc3)CC2)c1C` gave KB-V1 cytotox inactive, PTAP TSG101 blk 0%, SW480 rereplic inconclusive, RGS4 inhibitor -48%, MCF10A rereplic -2% and KB-3-1 tox inactive.
For CCNS(=O)(=O)c1ccc2c(c1)NCC2 the results were KB-V1 cytotox inactive, PTAP TSG101 blk 0%, SW480 rereplic 5.8µM*, RGS4 inhibitor -24%, MCF10A rereplic -5% and KB-3-1 tox inactive.
`CCN1CCN(c2nc3c(C)cccn3c(=O)c2/C=C(\C#N)C(=O)NCCCOC)CC1` gave KB-V1 cytotox inactive, PTAP TSG101 blk -2%, SW480 rereplic 21µM*, RGS4 inhibitor -2%, MCF10A rereplic 18µM* and KB-3-1 tox inactive.
For CCOC(=O)c1c(NC(=O)COc2ccccc2)sc2c1CC(C)(C)NC2(C)C the results were KB-V1 cytotox inconclusive, PTAP TSG101 blk -1%, SW480 rereplic 9%, RGS4 inhibitor 11%, MCF10A rereplic 3% and KB-3-1 tox inconclusive.
`CC1CCC(C(C)C)C(OC(=O)Cn2c(-c3ccccc3)[n+](C)c3ccccc32)C1` (stereo not given) gave KB-V1 cytotox inactive, PTAP TSG101 blk -3%, SW480 rereplic 15µM*, RGS4 inhibitor -9%, MCF10A rereplic 18µM* and KB-3-1 tox 15µM*.
COc1ccccc1NC(=O)Nc1cccc(C)n1 was read as KB-V1 cytotox inconclusive, PTAP TSG101 blk -1%, SW480 rereplic 0%, RGS4 inhibitor -7%, MCF10A rereplic 6% and KB-3-1 tox 21µM*.
Screening O=C(CN1CCC(Cc2ccccc2)CC1)NCCc1ccc(F)cc1 returned KB-V1 cytotox inconclusive, PTAP TSG101 blk -2%, SW480 rereplic inconclusive, RGS4 inhibitor 4%, MCF10A rereplic inconclusive and KB-3-1 tox inactive.
CC(C)Cn1c(SCC(=O)N2CCN(C(=O)c3ccco3)CC2)nc2ccccc2c1=O was read as KB-V1 cytotox inactive, PTAP TSG101 blk -5%, SW480 rereplic 8%, RGS4 inhibitor -2%, MCF10A rereplic 0.65µM* and KB-3-1 tox inactive.
COCCCNC(=O)CSc1nc2nc(C)c(Cc3ccccc3Cl)c(C)n2n1 was read as KB-V1 cytotox inactive, RGS4 inhibitor 14% and KB-3-1 tox inactive.
Screening COc1ccccc1OCC(=O)Nc1oc(-c2ccccc2)c(-c2ccccc2)c1C#N returned KB-V1 cytotox inconclusive, PTAP TSG101 blk -1%, SW480 rereplic -7%, RGS4 inhibitor -49%, MCF10A rereplic inconclusive and KB-3-1 tox inactive.
Screening O=S(=O)(NCCS(=O)(=O)N1CCN(c2ccccc2F)CC1)c1ccc(Cl)cc1 returned RGS4 inhibitor -13%.
For O=C(CSc1ncnc2c1nnn2Cc1ccccc1)NC1CCCCC1 the results were KB-V1 cytotox inactive, PTAP TSG101 blk -3%, SW480 rereplic inconclusive, RGS4 inhibitor 17%, MCF10A rereplic 23µM* and KB-3-1 tox inactive.
For O=C1NC(=S)S/C1=C\c1cc(Cl)ccc1Cl the results were KB-V1 cytotox inconclusive, PTAP TSG101 blk -6%, SW480 rereplic -10%, RGS4 inhibitor inconclusive, MCF10A rereplic inconclusive and KB-3-1 tox inconclusive.
COc1ccc(N(Cc2cc3cccc(C)c3[nH]c2=O)C(=O)c2cccc(Cl)c2)cc1 was read as KB-V1 cytotox inconclusive, RGS4 inhibitor 24% and KB-3-1 tox inactive.
For CCCCn1c(SCC(=O)Nc2ccc(OCC)cc2)nc2ccsc2c1=O the results were RGS4 inhibitor -16%.

High-throughput results (PubChem)
